The list is not random: actives were taken first. Their share in the collection is about 0.44%.
ERG Ets-DNA blk: qHTS for Small Molecule Inhibitors of the ERG Ets/DNA interaction; 0.028% of 370,000 active; Potency, µM (doses to about 76.9 µM), without a hit: at the highest dose FP activity, negative = inhibition, most hits filed as inhibitors; fluorescence polarization, His-ERG Ets domain / labelled DNA; AID 624246, 2012; Transcriptional regulator ERG (Homo sapiens), P11308; active = well fitted inhibition curve with a large enough effect in the polarisation, with a control signal flat; inconclusive = small, poorly fitted or top-dose-only effect, or effect the other way, or a change in a side signal; inactive = no such curve, though single readings can be large or run the other way; the % refers to the polarisation;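 also: polarization taken with two DNA probes labelled with fluorescein and Texas red; potency is read from the fitted curve at half-maximal effect; % of control where 0% means no effect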
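His-tagged ERG Ets domain (1 uM in the protein solution; 300mM KCl, 50mM Tris-HCl, 1mM EDTA, 1mM DTT, pH 7.5) received compound, then a probe mix of 5 nM fluorescein-DNA and 100nM Texas-615-DNA. Fluorescence polarization was read for both dyes.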
TRb-SRC2 inh: qHTS for Inhibitors of the Interaction of Thyroid Hormone Receptor and Steroid Receptor Coregulator 2; TRbeta-SRC2 peptide binding, fluorescence polarization; receptor liganded with 1 µM T3; Thyroid hormone receptor beta (Homo sapiens), P10828; 0.065% of 280,000 active; Potency, µM (series often up to 106 µM), for inactives: top-dose activity change, negative = inhibition, actives largely listed as inhibitors;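 also: potency is read from the fitted curve at half-maximal effect; plate controls were bound peptide for no effect and peptide without receptor for full effect; nearly all actives have a fitted effect of over 50% in size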
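Each compound concentration gave % activity, normalized to unbound and bound Texas Red SRC2 controls, from polarization read after 5 hr ambient incubation with T3-loaded human TRb LBD.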
RGS12 GoLoco inh-1: qHTS Assay for Inhibitors of RGS12 GoLoco Motif Activity (Red Fluorophore) | Guanine nucleotide-binding protein G(i) subunit alpha-1 (Homo sapiens), P63096 | Gai1:RGS12 GoLoco peptide FP, rhodamine, 10 min | Potency, µM (titrated, usually from 61.6 µM), for inactives: at the highest dose activity, negative = inhibition, actives largely listed as inhibitors | 0.44% of 230,000 active; active = well fitted inhibition curve with a large enough effect, not every such curve was filed as active; inactive = no such curve, though single readings can be large or run the other way; also: potency is read from the fitted curve at half-maximal effect; % is scaled to controls: 0 for no effect and ±100 for the full control effect; nearly all actives have a fitted effect of over 30% in size
Anesthetic bind: qHTS Assay for Identification of Novel General Anesthetics | Potency, µM (doses to about 77.5 µM), inactives show at the highest dose activity change, negative = displacement, most hits filed as inhibitors | Ferritin light chain (Equus caballus), P02791 | apoferritin/1-aminoanthracene competitive binding, fluorescence | 0.074% of 350,000 active; also: potency is read from the fitted curve at half-maximal effect; % is scaled to controls: 0 for no effect and ±100 for the full control effect; nearly all actives have a fitted effect of over 20% in size
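Horse-spleen apoferritin (10 uM) was mixed with 50% saturated 1-aminoanthracene in PBS, exposed to compounds for 10 min at room temperature, and read for fluorescence (ex 380 nm, em 535 nm). Competitive displacement was fitted with a four-parameter Hill equation.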
TR SRC2 fluor cs: Total Fluorescence Counterscreen for Inhibitors of the Interaction of Thyroid Hormone Receptor and Steroid Receptor Coregulator 2; Potency, µM (top dose mostly 106 µM), for inactives: top-dose fluorescence change, negative = quenching; TRb/SRC2 Texas Red total fluorescence interference; 0.29% of 280,000 active; active = well fitted curve in either direction with a large enough effect; inconclusive = small, poorly fitted or top-dose-only effect; also: potency is read from the fitted curve at half-maximal effect; % is scaled to controls: 0 for no effect and ±100 for the full control effect
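Human TRb ligand-binding domain at 0.6 uM with 20 nM Texas Red SRC2 peptide in Tris buffer containing 1 uM T3 and 5% DMSO, incubated with compound 5 h at ambient temperature. Total fluorescence (555/632 nm) calculated as parallel + 2 × perpendicular.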
RGS12 GoLoco inh-2: Confirmation qHTS Assay for Inhibitors of RGS12 GoLoco Motif Activity (Red Fluorophore); shares compounds with RGS12 GoLoco inh-1; Gai1/rhodamine-RGS12 GoLoco peptide fluorescence polarization; Potency, µM (highest dose often 57.1 µM), inactives show at the top dose activity, negative = inhibition, hits mostly inhibitors; 50% of 110 active
Target sequence (O14924 whole entry, looked up): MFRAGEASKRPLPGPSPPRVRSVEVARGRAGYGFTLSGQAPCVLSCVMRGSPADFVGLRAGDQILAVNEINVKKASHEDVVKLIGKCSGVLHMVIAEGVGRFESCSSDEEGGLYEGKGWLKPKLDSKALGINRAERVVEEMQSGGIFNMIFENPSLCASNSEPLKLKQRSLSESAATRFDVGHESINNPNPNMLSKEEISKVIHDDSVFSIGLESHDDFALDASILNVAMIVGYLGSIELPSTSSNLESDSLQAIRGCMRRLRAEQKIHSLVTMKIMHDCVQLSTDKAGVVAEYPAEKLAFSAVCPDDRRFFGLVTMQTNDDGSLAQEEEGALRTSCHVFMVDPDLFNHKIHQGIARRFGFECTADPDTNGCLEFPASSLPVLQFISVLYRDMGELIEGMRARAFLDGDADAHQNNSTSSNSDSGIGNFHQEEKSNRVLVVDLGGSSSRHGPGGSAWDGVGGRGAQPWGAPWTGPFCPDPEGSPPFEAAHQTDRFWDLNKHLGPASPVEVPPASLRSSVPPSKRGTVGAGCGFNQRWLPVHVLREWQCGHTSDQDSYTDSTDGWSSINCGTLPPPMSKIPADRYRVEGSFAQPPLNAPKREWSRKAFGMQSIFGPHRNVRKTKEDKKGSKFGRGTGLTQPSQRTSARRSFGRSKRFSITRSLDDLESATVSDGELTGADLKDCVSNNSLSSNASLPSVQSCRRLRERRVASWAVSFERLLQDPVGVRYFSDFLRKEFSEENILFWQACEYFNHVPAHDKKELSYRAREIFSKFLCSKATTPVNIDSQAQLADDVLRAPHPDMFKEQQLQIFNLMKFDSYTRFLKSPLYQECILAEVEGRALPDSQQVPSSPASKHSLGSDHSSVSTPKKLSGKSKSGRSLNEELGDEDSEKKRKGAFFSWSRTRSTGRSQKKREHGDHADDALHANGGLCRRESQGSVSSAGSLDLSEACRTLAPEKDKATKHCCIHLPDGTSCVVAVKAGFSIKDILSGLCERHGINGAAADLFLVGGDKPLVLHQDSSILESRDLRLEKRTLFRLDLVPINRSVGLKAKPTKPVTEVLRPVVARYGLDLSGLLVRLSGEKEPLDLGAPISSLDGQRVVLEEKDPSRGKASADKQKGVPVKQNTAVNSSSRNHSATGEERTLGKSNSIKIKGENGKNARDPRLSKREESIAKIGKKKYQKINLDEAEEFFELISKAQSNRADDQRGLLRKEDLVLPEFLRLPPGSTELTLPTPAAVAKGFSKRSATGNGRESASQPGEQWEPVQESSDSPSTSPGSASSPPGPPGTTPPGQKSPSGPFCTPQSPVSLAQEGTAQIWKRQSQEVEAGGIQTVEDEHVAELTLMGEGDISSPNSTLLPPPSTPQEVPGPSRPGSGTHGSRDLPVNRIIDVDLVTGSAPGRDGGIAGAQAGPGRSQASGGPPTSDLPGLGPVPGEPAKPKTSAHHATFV
* hit, by the source's call; ? = inconclusive; · = not tested or not shown; ! = a repeat was not active; [ ] = remark or other dose. Unless noted, calls follow the shape of the dose curve; as a rule, active = well fitted curve in the direction sought with a large enough effect; inconclusive = small, poorly fitted or top-dose-only effect, or another doubt; inactive = no such curve, though single readings can be large; an effect the other way counts as inactive or inconclusive.

SMILES	ERG Ets-DNA blk	TRb-SRC2 inh	RGS12 GoLoco inh-1	Anesthetic bind	TR SRC2 fluor cs	RGS12 GoLoco inh-2
CCC(=O)Nc1ccc(-c2nnc(SCC(=O)N3CCCCC3)n2C)cc1	1%	-1%	-4%	-2%	1%	15%
CCOC(=O)C1CCCN(C(=O)Cn2sc3nc(C)cc(C)c3c2=O)C1 (centres undefined)	2%	-7%	18µM*	-6%	-9%	?
CCc1ccc(OC2=NS(=O)(=O)c3ccccc32)cc1	-2%	3%	12%	?	-3%	·
Cc1ccc(C)c(NC(=S)NNC(=O)c2csc3c2CCCC3)c1	-6%	-6%	-2%	?	1%	·
CCCCCCCC1CCC(=O)O1 (centres undefined)	·	8%[201 µM]	·	·	-3%[201 µM]	·
COc1cccc(C(=O)N/N=C/c2ccc(Oc3ccc([N+](=O)[O-])cn3)c(OC)c2)c1	5%	4%	-51%	-10%	1%	18µM*
Nc1ccc2nc3c(=O)n(C4CCCCC4)c(=O)[nH]c3nc2c1	?	4%	25µM*	144%	-1%	11µM*
Cc1nc(SCC(=O)Nc2ccc(N3CCOCC3)cc2)nc(C)c1C	-7%	-2%	0%	-16%	-1%	·
CCCCCCCCCCCCCCCC[n+]1ccc(C(N)=O)cc1	11%	-2%	3.2µM*	?	-3%	?
CN1C(CC(=O)c2ccccc2)CCCC1CC(O)c1ccccc1 (centres undefined)	-3%	6%	22µM*!	10%	0%	18%
CC[n+]1c(/C=C/N(C)c2ccccc2)oc2ccc(Cl)cc21	-10%	9%	-8%	-22%	2%	·
C=CCn1c(=O)[nH]c2nc3cc(N=CN(C)C)c(C)cc3nc2c1=O	4%	-9%	28µM*	70%	-2%	28µM*
CCn1c(SCC(=O)N2CCN(c3cccc(Cl)c3)CC2)nc2ccccc2c1=O	-2%	-1%	8%	0%	0%	8%
CCCCCCCCCCCCCCCC[n+]1cccc2ccccc21	-1%	45µM*	2.2µM*	?	-26%	4.5µM*
Cc1cc2nc3c(=O)n(CCc4ccccc4)c(=O)[nH]c3nc2cc1N	-4%	-9%	7.9µM*	31%	-5%	?
Cc1ccccc1OCc1nnc(SCC(=O)Nc2ccc3c(c2)oc2ccccc23)n1C	2%	-21%	8%	-7%	-2%	11%
O=C1NCc2c1c1c3ccccc3[nH]c1c1[nH]c3ccccc3c21	·	·	·	·	·	7%
COC(=O)c1ccc(I)cc1S(=O)(=O)NC(=O)Nc1nc(C)nc(OC)n1	·	-2%[201 µM]	·	·	1%[201 µM]	·
Cc1c(Cl)cccc1Cl	·	0%[201 µM]	·	·	0%[201 µM]	·
CCCc1n(CC(O)COCC2CC=CCC2)c2ccccc2[n+]1C (centres undefined)	-6%	0%	-1%	-10%	-2%	14µM*
C[C@]12CC[C@H](O)CC1=CC[C@H]1[C@@H]2CC[C@@]2(C)C(N(CCO)CCO)CC[C@@H]12 (some centres undefined)	·	·	2%[14.2 µM]	·	·	·
C[C@H](O)C(N)C(=O)O (some centres undefined)	·	3%	·	4%	1%	·
CCCCCCCC(=O)Oc1c(Br)cc(C#N)cc1Br	·	4%[201 µM]	·	·	2%[201 µM]	·
O=C(O)c1ccc(COc2ccc(/C=N/NC(=O)c3cccs3)cc2)cc1	-4%	0%	10µM*	-17%	-1%	?
O=c1[nH]c2cc(Cl)c(O)cc2o1	·	-3%	·	6%	-3%	·
SMILES	ERG Ets-DNA blk	TRb-SRC2 inh	RGS12 GoLoco inh-1	Anesthetic bind	TR SRC2 fluor cs	RGS12 GoLoco inh-2
O=C(O)c1cc(NCc2cc(O)ccc2O)ccc1O	·	-7%	6.3µM*	3%	0%	2µM*
CC(c1ncncc1F)[C@](O)(Cn1cncn1)c1ccc(F)cc1F (some centres undefined)	·	0%	0%	·	-1%	·
Fc1ccc(Br)cc1	·	-4%[201 µM]	·	·	1%[201 µM]	·
O=C1c2ccccc2C(=O)c2c1cccc2N1CCCC1	9%	7%	78%	?	0%	·
COc1cc2[nH]c(=O)n(C3CCCCC3)c(=O)c2cc1OC	-4%	0%	-3%	-8%	1%	·
CCOC(=O)c1ccc(NC(=O)CSc2nccn2C)cc1	-17%	1%	10%	-15%	0%	36%
CC1c2ccccc2CN1CC1=NCCN1 (centres undefined)	·	-3%	25µM*	3%	1%	?
Oc1cc2c(cc1O)[C@@H]1c3ccc(O)c(O)c3OC[C@]1(O)C2	·	3%	-38%	·	-2%	·
Cc1[nH]c2ccccc2c1C(=O)CNc1nccs1	-9%	4%	-61%	1%	-1%	6.3µM*
CCOc1cc(CNCc2ccccc2)ccc1OCc1ccc(Cl)cc1	-2%	·	·	-17%	·	·
CC(C)Nc1nc(N)nc(Cl)n1	·	-2%[201 µM]	·	·	0%[201 µM]	·
Cn1c(SCC(=O)Nc2ccccc2)nnc1-c1ccc(NC(=O)CCc2ccccc2)cc1	0%	-10%	2%	2%	-3%	-6%
